About 79,000 compounds went through this panel and 15% of them were active in at least one assay; those are over-represented in the sample as a whole. Rule as the data show it: active = growth inhibition above about 70%; inactive = the rest.
What was measured:
[1] = NCI Yeast Anticancer Drug Screen. Data for the rad50 strain (AID 155);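 also: 0% = growth of vehicle-only cultures of the same strain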; details: S. cerevisiae rad50 strain growth inhibition; at 50.0 µM; active compounds read high
Outline: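 Growth of the mutant yeast was measured after compound exposure and referenced to vehicle-treated cultures.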

[2] = NCI Yeast Anticancer Drug Screen. Data for the mec2-1 strain (AID 157); details: S. cerevisiae mec2-1 strain, at 50.0 µM, active compounds read high
Outline: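 Strain: mec2-1 (DNA repair/cell cycle alteration). Compound exposure, then growth measured; inhibition expressed relative to vehicle.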

[3] = NCI Yeast Anticancer Drug Screen. Data for the sgs1 mgt1 strain (AID 161);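 also: 0% = growth of cultures given vehicle only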; details: S. cerevisiae sgs1 mgt1 strain, at 50.0 µM, active compounds read high
Outline: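 Mutant yeast exposed to compound; growth scored against vehicle-only wells.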

[4] = NCI Yeast Anticancer Drug Screen. Data for the cln2 rad14 strain (AID 165);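 also: 0% = growth equal to vehicle treated cultures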; details: S. cerevisiae cln2 rad14 strain, at 50.0 µM, active compounds read high
Outline: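 Compounds are applied to the cln2 rad14 yeast strain, and growth is then compared with that of vehicle-treated cultures to give inhibition.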

[5] = NCI Yeast Anticancer Drug Screen. Data for the bub3 strain (AID 167); details: S. cerevisiae bub3 mutant strain, at 50.0 µM, active compounds read high
Outline: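 Whole-cell yeast assay. The mutant strain was incubated with compounds, and growth inhibition was determined by comparison with vehicle-treated cells.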

[6] = NCI Yeast Anticancer Drug Screen. Data for the mlh1 rad18 strain (AID 175); details: S. cerevisiae mlh1 rad18 strain growth inhibition; at 50.0 µM; active compounds read high
Outline: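 Read-out is yeast growth inhibition, calculated against vehicle-only controls. The compound was applied to a strain engineered with DNA damage repair alterations.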

Measured: growth inhibition

CC(N)CCC(=O)O (stereo not given)
inactive: [1] -16.1% | [2] -27.4% | [3] -15.7% | [4] -27.2% | [5] -32.1% | [6] -31%

Cc1ccc(OCC2OC(n3cnc4c(N(C)C)nc(Br)nc43)CC2Oc2ccc(C)cc2)cc1 (stereo not given)
inactive: [1] 17.5% | [2] -4.8% | [3] 13.1% | [4] 12.6% | [5] 2.45% | [6] -17%

Cc1cccc(C(C)(O)c2cnc(C)n2Cc2ccccc2)c1 (stereo not given)
inactive: [1] 5.1% | [2] 14.2% | [3] 10.8% | [4] 18.8% | [5] 9.35% | [6] 15.2%

CC(=O)OCCCC(C)Nc1ccnc2cc(Cl)ccc12 (stereo not given)
inactive: [1] -8.15% | [2] -8.95% | [3] -2.35% | [4] 19.9% | [5] -7.9% | [6] 11.3%

Cc1cccc(C)c1/[N+]([O-])=C/c1cccc([N+](=O)[O-])c1
inactive: [1] -1.8% | [2] -31.1% | [3] -3.3% | [4] -29.4% | [5] 10% | [6] -2.25%

S=C(Nc1ccc(N=Nc2ccccc2)cc1)SCc1ccc(Cl)cc1
inactive: [1] 28.4% | [2] 3.6% | [3] 20.6% | [4] 13.1% | [5] -2.75% | [6] 14%

O=S(=O)(N1CCOCC1)N1CCOCC1
inactive: [1] -3.9% | [2] -7.7% | [3] -3.55% | [4] -25.6% | [5] 25.6% | [6] 3.85%

FC1(F)ON2CCc3ccccc3C2[C@H]1c1ccccc1 (stereo not given in full)
inactive: [1] 13.3% | [2] 14.7% | [3] 10.2% | [4] 10% | [5] 22.4% | [6] -50%

CCOc1ccccc1NC(=S)NC1CCCCC1
inactive: [1] -8.65% | [2] -9.3% | [3] 3.7% | [4] -17.2% | [5] 25.1% | [6] -6.3%

COc1ccc(Cl)cc1NC(=O)O/N=C(\Cl)C(C)C
inactive: [1] -3.65% | [2] 7.55% | [3] 10.9% | [4] 16.2% | [5] 24.9% | [6] -74.3%

CCCCCCCCCCCCCCCCCC(=O)OCC(O)CO (stereo not given)
inactive: [1] -2.85% | [2] -16.8% | [3] 2.85% | [4] 7.2% | [5] -0.45% | [6] 7%

c1ccc2cc(N=Nc3cccc4ccccc34)ccc2c1
inactive: [1] -10.5% | [2] -17.9% | [3] 1.15% | [4] -19% | [5] 1.1% | [6] -7.75%

CNN=C(C)C
inactive: [1] -2.15% | [2] 3.8% | [3] -3.4% | [4] -4.8% | [5] 2.5% | [6] -19.3%

CCOC(=O)c1c(C)[nH]c(C2=NCCC2)c1C
inactive: [1] -8.7% | [2] 5.3% | [3] 1.7% | [4] -55.9% | [5] 2.95% | [6] -5.95%

CC(=O)c1ccc(N=C2C(=O)Nc3ccccc32)cc1
inactive: [1] 28.9% | [2] 15.8% | [3] 10.4% | [4] 19.8% | [5] 9% | [6] 25.8%

Clc1nc(N2CCOCC2)nc(N2CCOCC2)n1
inactive: [1] -9.5% | [2] -21.1% | [3] -3.2% | [4] -32.1% | [5] 7.7% | [6] -5.65%

CCOC(=O)C12CCC(=O)CC1(O)CCC1(C2)OCCCO1 (stereo not given)
inactive: [1] 10.1% | [2] -15.9% | [3] -17.9% | [4] -21.8% | [5] 10.9% | [6] 3.85%

CCOC(=O)c1cn(Cc2ccccc2)c(=O)n1Cc1ccccc1
inactive: [1] 36% | [2] 23.3% | [3] 23.5% | [4] -2.4% | [5] 42.5% | [6] 56.1%

CCOC(=O)/C(C#N)=C/c1cc(Br)c(O)c(OC)c1
inactive: [1] -12.3% | [2] -22% | [3] 25.4% | [4] -0.8% | [5] 6.25% | [6] 10.8%

COC(=O)/C=C(\C(=O)OC)C1=C(N2CCCC2)CC(C)(C)CC1=O
inactive: [1] -7.8% | [2] -14.9% | [3] -14.1% | [4] -14.3% | [5] -14.3% | [6] -1.1%
